Several values for one entry are separate records, joined by “and”; a condition that tells them apart may be missing. Identical values can stand only once. Results filed as inconclusive are left out. Where a structure was tested more than once in an assay, its records may differ in their call. Activity calls are given as the source filed them. Rule for the calls, unless noted: active = hit-call score of the fitted dose curve at least 0.9, where 1 is the maximum; inactive = score below 0.9.
Experiments:
[1] = target: Bile acid receptor (Homo sapiens) (UniProt Q96RI1); experiment: ATG_FXR_TRANS: Attagene TRANS-FACTORIAL HepG2 Assay for Farnesoid X Receptor (FXR) (AID 2282979; active = hit-call score of the fitted dose curve at least 0.9, where 1 is the maximum;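 note: hits raise reporter mRNA above DMSO so AC50 marks FXR activation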); conditions: HepG2 Attagene TRANS FXR-GAL4 reporter transcription
How it was run: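 Transient transfection of HepG2 with multiplexed GAL4-UAS reporter units; exogenous FXR-GAL4 chimera. Dose 24 h → TriZol RNA → oligo(dT) RT → PCR, 6-FAM primer extension, HpaI cut → CE. Gain vs DMSO.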

[2] = target: Oxysterols receptor LXR-alpha (Homo sapiens) (UniProt Q13133); experiment: ATG_LXRa_TRANS: Attagene TRANS-FACTORIAL HepG2 Assay for human Liver X Receptor alpha (LXRa) (AID 2282980; active = hit-call score of the fitted dose curve at least 0.9, where 1 is the maximum); conditions: HepG2 Attagene TRANS reporter, LXRa transactivation
How it was run: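 Transfect HepG2 with GAL4-UAS multiplex reporter constructs (TRANS format, chimeric receptor-GAL4); treat 24 h; extract RNA, reverse-transcribe, PCR-amplify, FAM-label, HpaI-digest; resolve fragments by capillary electrophoresis. Upward response vs DMSO.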

[3] = target: Oxysterols receptor LXR-beta (Homo sapiens) (UniProt P55055); experiment: ATG_LXRb_TRANS: Attagene TRANS-FACTORIAL HepG2 Assay for human Liver X Receptor beta (LXRb) (AID 2282981; active = hit-call score of the fitted dose curve at least 0.9, where 1 is the maximum); conditions: HepG2 Attagene TRANS GAL4-LXRb reporter, mRNA
How it was run: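 Cells: HepG2, transiently transfected with GAL4-UAS reporter units plus LXRb-Gal4 fusion. Treatment: 24 h. Detection: reporter mRNA by RT-PCR, 6-FAM labelling, HpaI digestion, capillary electrophoresis.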

[4] = target: Hepatocyte nuclear factor 4-alpha (Homo sapiens) (UniProt P41235); experiment: ATG_HNF4a_TRANS: Attagene TRANS-FACTORIAL HepG2 Assay for human Hepatocyte Nuclear Factor 4 alpha (HNF4a) (AID 2282982; active = hit-call score of the fitted dose curve at least 0.9, where 1 is the maximum); conditions: HepG2 HNF4a transactivation reporter, mRNA readout
How it was run: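 Transfected HepG2 reporter cells are dosed for 24 h; reporter RNA is reverse-transcribed, amplified, fluorescently labelled and HpaI-digested before CE sizing. Positive-direction fit against DMSO.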

[5] = ATG_M_06_TRANS: Attagene TRANS-FACTORIAL HepG2 Assay for M06 Transcription Factor (Internal Marker) (AID 2282983; active = hit-call score of the fitted dose curve at least 0.9, where 1 is the maximum); conditions: HepG2 Attagene TRANS M06 internal marker reporter
How it was run: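 Transfect HepG2 with MRTUs → dose compounds 24 h → isolate RNA, oligo(dT) RT → PCR with reporter primers → 6-FAM primer extension → HpaI digest → CE fragment analysis. Positive direction vs DMSO.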

[6] = ATG_M_32_TRANS: Attagene TRANS-FACTORIAL HepG2 Assay for M32 Transcription Factor (Internal Marker) (AID 2282984; active = hit-call score of the fitted dose curve at least 0.9, where 1 is the maximum;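 note: transcript level of a background control reporter unit measured by RT-PCR and capillary electrophoresis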); conditions: HepG2 Attagene TRANS M32 internal marker reporter
How it was run: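 Using transiently transfected HepG2 cells exposed to test chemicals for 24 h, reporter transcripts are converted to labelled cDNA fragments and quantified by capillary electrophoresis. DMSO defines the activity baseline.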

[7] = target: Nuclear receptor subfamily 4 group A member 2 (Homo sapiens) (UniProt P43354); experiment: ATG_NURR1_TRANS: Attagene TRANS-FACTORIAL HepG2 Assay for human Nuclear Receptor Related Protein 1 (NURR1) (AID 2282985; active = hit-call score of the fitted dose curve at least 0.9, where 1 is the maximum); conditions: HepG2 Attagene TRANS reporter, mRNA readout
How it was run: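 Cells: HepG2, transiently transfected. Exposure: 24 h. Detection: fluorescence of labelled RT-PCR products separated by capillary electrophoresis; upward fit versus DMSO.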

[8] = target: Transcriptional activator Myb (Homo sapiens) (UniProt P10242); experiment: ATG_Myb_CIS: Attagene CIS-FACTORIAL HepG2 Assay for human Myeloblastosis (Myb) Proto-Oncogene Transcription Factor (AID 2282986); conditions: HepG2 Attagene CIS-FACTORIAL Myb reporter transcription; actives raise or lower the signal
How it was run: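 Reporter mRNA is quantified by RT-PCR and capillary electrophoresis 24 h after dosing HepG2 cells transfected with cis-regulated reporter units, which track endogenous transcription factor activity. Gain and loss of signal are fitted versus DMSO baseline.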

[9] = target: Nuclear respiratory factor 1 (Homo sapiens) (UniProt Q16656); experiment: ATG_NRF1_CIS: Attagene CIS-FACTORIAL HepG2 Assay for human Nuclear Respiratory Factor 1 (NRF1) Orphan Gene (AID 2282987); conditions: HepG2 NRF1 cis-element reporter, Attagene multiplex; actives raise or lower the signal
How it was run: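 Endogenous NRF1-driven reporter transcription in transfected HepG2 cells after 24 h treatment. Readout: RT-PCR products, 6-FAM labelled and resolved by capillary electrophoresis; changes fitted both directions relative to DMSO.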

[10] = ATG_NFI_CIS: Attagene CIS-FACTORIAL HepG2 Assay for human Nuclear Factor I (NFI) (AID 2282989); conditions: HepG2 cis-regulatory reporter, NFI response element transcription; actives raise or lower the signal
How it was run: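 HepG2, transient MRTU, 24 h exposure; RNA→cDNA→PCR→FAM label→HpaI→CE fluorescence. Bidirectional fit, DMSO = baseline.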

[11] = target: Myc proto-oncogene protein (Homo sapiens) (UniProt P01106); experiment: ATG_Myc_CIS: Attagene CIS-FACTORIAL HepG2 Assay for human Myelocytomatosis (Myc) Proto-Oncogene Transcription Factor (AID 2282990); conditions: HepG2, Attagene cis-reporter transcription factor activity; actives raise or lower the signal
How it was run: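 HepG2, transient MRTU transfection (cis promoters, endogenous TFs); 24 h dosing; TriZol RNA → oligo(dT) RT → PCR → 6-FAM primer extension → HpaI cut → CE. Bidirectional fit vs DMSO.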

[12] = ATG_NF_kB_CIS: Attagene CIS-FACTORIAL HepG2 Assay for human Nuclear Factor Kappa B (NF-kB) (AID 2282991); conditions: HepG2 Attagene cis-factorial NF-kB reporter mRNA; actives raise or lower the signal
How it was run: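 Readout is reporter transcript level, gain or loss versus DMSO, measured 24 h post-dose via RT-PCR, fluorescent labelling and capillary electrophoresis. Human HepG2 liver cells carried transiently transfected CIS reporter constructs reflecting endogenous factors.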

[13] = ATG_NRF2_ARE_CIS: Attagene CIS-FACTORIAL HepG2 Assay for human Nuclear Factor Erythroid 2 Related Factor 2 (NFR2) response to Antioxidant Response Elements (ARE) (AID 2282992); conditions: HepG2 Attagene ARE/NRF2 reporter, transcription factor activity; actives raise or lower the signal;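 for AC50: reporter mRNA level measured by RT-PCR and capillary electrophoresis fluorescence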
How it was run: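 Transient MRTU transfection of HepG2; 24 h compound exposure; TriZol RNA, RT with oligo(dT), PCR, 6-FAM primer extension, HpaI cut, CE. Bidirectional fit vs DMSO.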

[14] = ATG_Oct_MLP_CIS: Attagene CIS-FACTORIAL HepG2 Assay for human Octamer-Binding Transcription Factor (Oct) (AID 2282993); conditions: HepG2 Attagene cis-factorial Oct reporter, mRNA; actives raise or lower the signal
How it was run: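 Multiplexed cis-reporter assay in human liver HepG2 cells, 24 h incubation. Reporter RNA amplified and labelled, then resolved by capillary electrophoresis; DMSO serves as negative control and baseline.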

[15] = target: Cellular tumor antigen p53 (Homo sapiens) (UniProt P04637); experiment: ATG_p53_CIS: Attagene CIS-FACTORIAL HepG2 Assay for human p53 Transcription Factor (AID 2282994); conditions: HepG2 p53 cis-element reporter, Attagene mRNA; actives raise or lower the signal
How it was run: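 HepG2, transient MRTU transfection (cis promoter elements, endogenous TFs); 24 h dosing; RNA isolation, RT-PCR, 6-FAM primer extension, HpaI digest, CE fluorescence; bidirectional fit vs DMSO.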

[16] = BSK_3C_TissueFactor: BioMAP Diversity Plus: 3C Assay for Tissue Factor Biomarker Activity (AID 2282997); conditions: BioMAP 3C HUVEC, tissue factor biomarker readout; actives raise or lower the signal
How it was run: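 ELISA read-out of Tissue Factor levels on human umbilical vein endothelium collected 24 h after chemical dosing. Gain or loss of signal was fitted relative to DMSO.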

[17] = BSK_3C_uPAR: BioMAP Diversity Plus: 3C Assay for Urokinase-type plasminogen activator receptor (uPAR) Biomarker Activity (AID 2282998); conditions: BioMAP 3C HUVEC, uPAR biomarker ELISA; actives raise or lower the signal
How it was run: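 Dose primary human umbilical vein endothelial cells, incubate 24 h, measure cell-surface uPAR by ELISA, then fit the signal in both directions against the DMSO negative control.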

[18] = BSK_3C_VCAM1: BioMAP Diversity Plus: 3C Assay for Vascular cell adhesion molecule 1 (VCAM1) Biomarker Activity (AID 2282999); conditions: BioMAP 3C HUVEC, VCAM1 ELISA, cytokine-stimulated; actives raise or lower the signal
How it was run: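 Endothelial cells from human umbilical vein are treated with test chemical. At 24 h, VCAM-1 is measured by ELISA, and responses in either direction are fitted relative to DMSO.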

[19] = BSK_4H_Eotaxin3: BioMAP Diversity Plus: 4H Assay for Eotaxin 3 Biomarker Activity (AID 2283000); conditions: primary human endothelial cells (HUVEC); actives raise or lower the signal
How it was run: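 Chemicals were added to human umbilical vein endothelium cultures, and Eotaxin-3 was quantified by ELISA at 24 h. Values were derived by bidirectional fitting with DMSO serving as negative control and activity baseline.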

[20] = target: human Peroxisome Proliferator-activated Receptor alpha (PPARa), PPARA (gene 5465) (UniProt Q07869); experiment: ATG_PPARa_TRANS: Attagene TRANS-FACTORIAL HepG2 Assay for human Peroxisome Proliferator-activated Receptor alpha (PPARa) (AID 2283001; active = hit-call score of the fitted dose curve at least 0.9, where 1 is the maximum;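 for AC50: potency for gain of reporter signal over DMSO so agonist or activator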)
How it was run: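 Reporter transcripts from GAL4-UAS units in transfected HepG2 were quantified 24 h after dosing. Detection used reverse transcription, PCR, fluorescent primer extension and capillary electrophoresis, with DMSO as baseline.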

Measured: AC50

Sequence of Transcriptional activator Myb (Homo sapiens) (P10242 whole entry, looked up): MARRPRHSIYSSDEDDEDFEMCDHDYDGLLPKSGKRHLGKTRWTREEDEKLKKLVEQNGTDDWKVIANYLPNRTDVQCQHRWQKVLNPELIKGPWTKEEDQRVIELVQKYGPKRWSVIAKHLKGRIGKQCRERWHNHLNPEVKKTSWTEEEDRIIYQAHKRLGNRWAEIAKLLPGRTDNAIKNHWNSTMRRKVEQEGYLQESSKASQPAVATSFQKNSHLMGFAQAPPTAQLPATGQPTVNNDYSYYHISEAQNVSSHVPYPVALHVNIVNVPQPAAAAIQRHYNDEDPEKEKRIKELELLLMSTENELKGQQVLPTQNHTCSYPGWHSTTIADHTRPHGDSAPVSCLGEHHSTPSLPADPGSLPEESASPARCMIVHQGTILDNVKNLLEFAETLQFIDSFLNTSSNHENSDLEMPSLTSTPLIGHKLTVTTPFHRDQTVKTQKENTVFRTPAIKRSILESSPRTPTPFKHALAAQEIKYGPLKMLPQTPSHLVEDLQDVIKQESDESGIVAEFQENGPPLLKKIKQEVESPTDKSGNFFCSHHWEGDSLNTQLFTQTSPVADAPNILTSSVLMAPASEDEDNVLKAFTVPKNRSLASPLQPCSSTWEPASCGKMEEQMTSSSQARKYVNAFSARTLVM
Sequence of Oxysterols receptor LXR-beta (Homo sapiens) (P55055 whole entry, looked up, the tested form may be a part): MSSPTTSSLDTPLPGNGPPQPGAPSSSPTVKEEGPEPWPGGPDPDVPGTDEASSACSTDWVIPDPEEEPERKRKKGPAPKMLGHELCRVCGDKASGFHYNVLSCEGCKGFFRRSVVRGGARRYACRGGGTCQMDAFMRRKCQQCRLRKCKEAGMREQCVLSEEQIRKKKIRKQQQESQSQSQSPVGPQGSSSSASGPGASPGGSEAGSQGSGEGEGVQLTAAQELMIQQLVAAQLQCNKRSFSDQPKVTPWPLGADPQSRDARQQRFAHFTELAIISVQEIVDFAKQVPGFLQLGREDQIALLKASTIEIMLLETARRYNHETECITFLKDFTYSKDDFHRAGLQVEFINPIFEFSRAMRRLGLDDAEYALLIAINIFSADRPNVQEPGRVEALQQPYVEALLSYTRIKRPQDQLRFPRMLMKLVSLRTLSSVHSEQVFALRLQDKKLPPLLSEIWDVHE
Sequence of Oxysterols receptor LXR-alpha (Homo sapiens) (Q13133 whole entry, looked up, the tested form may be a part): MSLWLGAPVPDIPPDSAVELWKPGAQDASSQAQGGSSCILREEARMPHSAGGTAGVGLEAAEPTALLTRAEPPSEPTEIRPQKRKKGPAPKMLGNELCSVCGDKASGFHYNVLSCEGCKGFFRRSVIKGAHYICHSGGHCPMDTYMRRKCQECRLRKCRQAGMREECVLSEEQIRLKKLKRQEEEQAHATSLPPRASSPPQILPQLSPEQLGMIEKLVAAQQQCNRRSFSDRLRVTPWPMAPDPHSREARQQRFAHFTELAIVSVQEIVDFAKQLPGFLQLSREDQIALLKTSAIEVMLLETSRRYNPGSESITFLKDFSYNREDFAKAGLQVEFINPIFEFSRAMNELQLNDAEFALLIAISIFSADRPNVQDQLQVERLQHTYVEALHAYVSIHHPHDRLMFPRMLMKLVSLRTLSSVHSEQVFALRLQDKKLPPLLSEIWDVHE
Sequence of Hepatocyte nuclear factor 4-alpha (Homo sapiens) (P41235 whole entry, looked up): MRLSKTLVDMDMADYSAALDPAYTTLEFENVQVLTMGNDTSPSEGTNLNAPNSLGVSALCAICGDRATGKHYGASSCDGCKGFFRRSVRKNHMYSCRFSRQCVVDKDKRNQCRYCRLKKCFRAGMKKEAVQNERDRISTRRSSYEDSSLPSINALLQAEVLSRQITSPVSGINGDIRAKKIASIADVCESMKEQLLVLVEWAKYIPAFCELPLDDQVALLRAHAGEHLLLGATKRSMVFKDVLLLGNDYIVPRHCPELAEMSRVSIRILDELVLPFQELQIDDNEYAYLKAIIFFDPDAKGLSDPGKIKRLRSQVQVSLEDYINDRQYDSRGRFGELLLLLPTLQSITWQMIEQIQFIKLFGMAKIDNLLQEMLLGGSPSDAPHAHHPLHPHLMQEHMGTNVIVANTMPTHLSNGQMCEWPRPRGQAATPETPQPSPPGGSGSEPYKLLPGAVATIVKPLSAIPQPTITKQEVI
Sequence of Nuclear respiratory factor 1 (Homo sapiens) (Q16656 whole entry, looked up): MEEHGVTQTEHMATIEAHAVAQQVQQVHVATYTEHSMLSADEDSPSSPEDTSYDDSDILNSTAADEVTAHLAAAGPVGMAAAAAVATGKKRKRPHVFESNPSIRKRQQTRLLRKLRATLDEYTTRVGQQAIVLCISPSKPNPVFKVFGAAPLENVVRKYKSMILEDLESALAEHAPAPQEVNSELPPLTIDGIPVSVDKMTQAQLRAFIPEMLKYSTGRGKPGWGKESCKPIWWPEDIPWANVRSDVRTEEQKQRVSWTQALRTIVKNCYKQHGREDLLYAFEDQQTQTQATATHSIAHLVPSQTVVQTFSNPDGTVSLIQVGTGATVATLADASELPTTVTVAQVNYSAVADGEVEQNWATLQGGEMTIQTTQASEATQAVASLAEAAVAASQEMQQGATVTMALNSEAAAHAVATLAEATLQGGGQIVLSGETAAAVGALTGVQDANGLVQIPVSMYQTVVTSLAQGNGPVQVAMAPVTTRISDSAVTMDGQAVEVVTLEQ
Sequence of Bile acid receptor (Homo sapiens) (Q96RI1 whole entry, looked up, the tested form may be a part): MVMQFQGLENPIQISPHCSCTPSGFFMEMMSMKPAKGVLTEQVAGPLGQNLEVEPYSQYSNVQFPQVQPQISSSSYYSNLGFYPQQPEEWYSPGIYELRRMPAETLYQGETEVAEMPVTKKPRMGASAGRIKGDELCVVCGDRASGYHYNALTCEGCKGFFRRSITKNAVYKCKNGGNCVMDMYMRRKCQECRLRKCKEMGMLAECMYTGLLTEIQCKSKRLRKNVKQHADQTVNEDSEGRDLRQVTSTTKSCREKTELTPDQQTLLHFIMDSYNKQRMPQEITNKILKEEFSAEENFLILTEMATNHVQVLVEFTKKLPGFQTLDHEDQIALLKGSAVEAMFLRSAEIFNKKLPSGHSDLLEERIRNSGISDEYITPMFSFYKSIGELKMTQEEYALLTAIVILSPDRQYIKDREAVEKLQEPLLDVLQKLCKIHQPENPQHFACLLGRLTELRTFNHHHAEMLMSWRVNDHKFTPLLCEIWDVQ
Sequence of Cellular tumor antigen p53 (Homo sapiens) (P04637 whole entry, looked up): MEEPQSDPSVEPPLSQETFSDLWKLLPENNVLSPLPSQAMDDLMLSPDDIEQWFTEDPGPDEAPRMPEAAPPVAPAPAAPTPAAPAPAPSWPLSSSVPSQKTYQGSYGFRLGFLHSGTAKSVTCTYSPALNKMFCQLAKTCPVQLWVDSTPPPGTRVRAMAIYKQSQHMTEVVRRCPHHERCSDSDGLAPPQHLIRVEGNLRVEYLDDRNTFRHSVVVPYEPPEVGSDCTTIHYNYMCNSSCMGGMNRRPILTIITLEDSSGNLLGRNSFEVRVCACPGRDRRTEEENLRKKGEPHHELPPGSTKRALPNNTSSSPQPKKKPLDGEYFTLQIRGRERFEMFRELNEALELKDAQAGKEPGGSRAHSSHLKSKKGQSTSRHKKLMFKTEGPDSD
Sequence of human Peroxisome Proliferator-activated Receptor alpha (PPARa), PPARA (gene 5465) (Q07869 whole entry, looked up, the tested form may be a part): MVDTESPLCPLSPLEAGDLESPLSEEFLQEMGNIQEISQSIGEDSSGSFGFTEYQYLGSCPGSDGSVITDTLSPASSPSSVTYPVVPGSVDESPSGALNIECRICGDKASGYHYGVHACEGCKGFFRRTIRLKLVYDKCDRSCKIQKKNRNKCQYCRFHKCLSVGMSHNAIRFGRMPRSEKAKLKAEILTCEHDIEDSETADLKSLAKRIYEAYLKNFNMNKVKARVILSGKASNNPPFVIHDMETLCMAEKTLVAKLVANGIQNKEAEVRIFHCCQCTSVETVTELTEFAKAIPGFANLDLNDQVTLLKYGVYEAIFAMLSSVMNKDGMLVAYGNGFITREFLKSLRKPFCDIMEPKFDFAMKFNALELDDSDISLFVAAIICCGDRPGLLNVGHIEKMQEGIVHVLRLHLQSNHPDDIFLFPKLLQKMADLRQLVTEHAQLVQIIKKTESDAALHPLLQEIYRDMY
Sequence of Nuclear receptor subfamily 4 group A member 2 (Homo sapiens) (P43354 whole entry, looked up): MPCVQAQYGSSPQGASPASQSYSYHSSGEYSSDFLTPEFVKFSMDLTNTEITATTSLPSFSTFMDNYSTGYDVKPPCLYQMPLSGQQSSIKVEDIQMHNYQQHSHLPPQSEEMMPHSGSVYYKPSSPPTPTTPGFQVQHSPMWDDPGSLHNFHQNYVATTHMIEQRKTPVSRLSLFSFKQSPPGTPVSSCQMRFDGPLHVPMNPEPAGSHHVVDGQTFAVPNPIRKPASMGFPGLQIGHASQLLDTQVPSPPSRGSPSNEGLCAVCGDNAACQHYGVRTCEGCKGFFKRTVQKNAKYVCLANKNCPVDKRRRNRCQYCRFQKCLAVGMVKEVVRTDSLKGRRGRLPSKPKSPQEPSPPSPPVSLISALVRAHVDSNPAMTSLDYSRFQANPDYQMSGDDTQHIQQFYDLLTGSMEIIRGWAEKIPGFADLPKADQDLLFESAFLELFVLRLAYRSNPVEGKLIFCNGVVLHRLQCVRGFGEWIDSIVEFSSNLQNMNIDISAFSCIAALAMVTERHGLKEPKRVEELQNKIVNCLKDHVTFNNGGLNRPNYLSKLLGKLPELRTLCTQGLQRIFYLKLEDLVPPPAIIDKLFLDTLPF
Sequence of Myc proto-oncogene protein (Homo sapiens) (P01106 whole entry, looked up): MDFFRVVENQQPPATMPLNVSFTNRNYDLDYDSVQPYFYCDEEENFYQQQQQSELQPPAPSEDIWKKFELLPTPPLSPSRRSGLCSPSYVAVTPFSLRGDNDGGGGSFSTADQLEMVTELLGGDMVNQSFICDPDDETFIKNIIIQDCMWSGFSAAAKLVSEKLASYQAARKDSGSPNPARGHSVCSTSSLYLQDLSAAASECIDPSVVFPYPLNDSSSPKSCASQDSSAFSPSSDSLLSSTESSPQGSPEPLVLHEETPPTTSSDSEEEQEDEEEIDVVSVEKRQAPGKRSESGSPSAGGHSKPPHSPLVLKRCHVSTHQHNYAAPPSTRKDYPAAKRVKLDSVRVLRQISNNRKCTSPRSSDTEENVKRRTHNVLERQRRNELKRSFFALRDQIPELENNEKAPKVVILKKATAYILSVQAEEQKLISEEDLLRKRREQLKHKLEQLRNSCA

COc1ccc(C(c2ccc(OC)cc2)C(Cl)(Cl)Cl)cc1
inactive: [1] | [2] | [3] | [4] | [5] | [6] | [7] | [8] | [9] | [10] | [11] | [12] | [13] | [14] | [15] | [16] | [19] | [20]
active: [1] 26.5 µM | [14] 37.6 µM | [17] 30.1 µM | [18] 31.3 µM

CC1COC(Cn2cncn2)(c2ccc(Oc3ccc(Cl)cc3)cc2Cl)O1 (stereo not given)
active: [13] 1.88 µM | [14] 2.45 µM | [17] 28.4 µM | [18] 29.8 µM | [19] 32.9 µM
inactive: [1] | [2] | [3] | [5] | [6] | [8] | [9] | [10] | [11] | [15]

C=CCC1=C(C)C(OC(=O)C2C(C=C(C)C)C2(C)C)CC1=O (stereo not given)
inactive: [1] | [2] | [3] | [4] | [5] | [6] | [8] | [9] | [10] | [11] | [12] | [14] | [15] | [18] | [19] | [20]
active: [1] 35.7 µM and 35 µM and 27.2 µM | [4] 179 µM | [9] 136 µM and 144 µM | [10] 61.6 µM [middle of 5 runs] | [12] 43.2 µM and 105 µM | [14] 47.5 µM [middle of 5 runs] | [15] 170 µM and 86.4 µM | [16] 34 µM [middle of 4 runs] | [17] 35.3 µM [middle of 4 runs] | [18] 33.2 µM and 31 µM and 29.8 µM | [19] 33.4 µM and 38.4 µM and 32.5 µM | [20] 1.05 µM

Source: PubChem BioAssay (EPA / NIEHS)
